# Results reported in PubChem BioAssay.
# Unmarked numbers belong to inactive results. This is one part of the list. Activity calls are given as the source filed them.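 How the source made its calls, unless noted: active means inhibition above the primary screen's cutoff, its mean inhibition plus 3 SD (cut at about 35% in these data); inactive means the rest.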
# Columns and labels:
# [1] = target: Protein phosphatase methylesterase 1 (Homo sapiens) (UniProt Q9Y570); test: PME-1 inhibitor activity retest, confirmation, biochemical, fluorescence polarization, FP-Rh probe, triplicate (AID 2171;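 active means inhibition above the hit cutoff set in the earlier primary screen, cut at about 27% in these data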;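 further: 0% = enzyme with DMSO and 100% = wells lacking PME-1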); conditions: recombinant PME-1, FP-Rh probe fluorescence polarization; at 5.9 µM; hits give high values
# Chain of Protein phosphatase methylesterase 1 (Homo sapiens) (Q9Y570 whole entry, looked up): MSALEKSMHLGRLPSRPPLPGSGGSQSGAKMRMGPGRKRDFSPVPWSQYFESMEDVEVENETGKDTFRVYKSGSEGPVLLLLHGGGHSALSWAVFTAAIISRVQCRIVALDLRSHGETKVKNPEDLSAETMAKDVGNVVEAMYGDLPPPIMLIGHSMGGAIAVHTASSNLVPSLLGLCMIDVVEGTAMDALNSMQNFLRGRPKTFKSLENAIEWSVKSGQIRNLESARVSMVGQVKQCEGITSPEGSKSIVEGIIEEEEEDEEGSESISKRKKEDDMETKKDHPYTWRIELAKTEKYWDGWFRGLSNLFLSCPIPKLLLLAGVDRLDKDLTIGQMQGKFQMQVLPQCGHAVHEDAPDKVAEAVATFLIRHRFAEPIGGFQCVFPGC
# [2] = target: Nuclear receptor subfamily 5 group A member 2 (Homo sapiens) (UniProt O00482); test: LRH-1 (NR5A2) inverse agonists, retest, confirmation, cell-based, luminescence (AID 651613; in the data active means inhibition above about 42%;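 further: HEK293T cells co-transfected with LRH-1 and StAR promoter luciferase reporter; 0% = vehicle wells and 100% = parental cells lacking receptor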); conditions: cell-based LRH-1 luciferase reporter, inverse agonism; at 3.6 µM; hits give high values
# Chain of Nuclear receptor subfamily 5 group A member 2 (Homo sapiens) (O00482 whole entry, looked up): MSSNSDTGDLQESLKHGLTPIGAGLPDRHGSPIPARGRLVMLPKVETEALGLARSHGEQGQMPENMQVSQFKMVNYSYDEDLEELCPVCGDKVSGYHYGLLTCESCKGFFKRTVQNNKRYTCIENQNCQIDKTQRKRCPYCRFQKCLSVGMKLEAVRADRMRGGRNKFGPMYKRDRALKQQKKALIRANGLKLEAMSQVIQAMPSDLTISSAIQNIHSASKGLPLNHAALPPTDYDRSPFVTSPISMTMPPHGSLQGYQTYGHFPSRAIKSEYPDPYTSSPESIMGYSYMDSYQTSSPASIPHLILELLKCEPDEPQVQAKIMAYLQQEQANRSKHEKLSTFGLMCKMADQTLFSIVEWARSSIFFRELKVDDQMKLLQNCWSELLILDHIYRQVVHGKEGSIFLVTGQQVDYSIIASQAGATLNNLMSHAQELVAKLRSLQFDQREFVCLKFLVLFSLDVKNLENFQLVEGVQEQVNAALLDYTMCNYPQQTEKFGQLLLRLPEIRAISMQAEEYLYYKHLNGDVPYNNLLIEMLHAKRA
# [3] = target: Steroidogenic factor 1 (Homo sapiens) (UniProt Q13285); test: SF1 (NR5A1) inverse agonists, counter-screen for LRH-1 inverse agonist project, cell-based, luminescence, high throughput (AID 651614; in the data active means inhibition above about 44%;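 further: cells cotransfected with StAR promoter reporter and SF1 expression vector; 0% = vehicle on cells with receptor and 100% = vehicle on cells lacking receptor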); conditions: cell-based SF1 luciferase reporter, at 3.6 µM, hits give high values
# Chain of Steroidogenic factor 1 (Homo sapiens) (Q13285 whole entry, looked up): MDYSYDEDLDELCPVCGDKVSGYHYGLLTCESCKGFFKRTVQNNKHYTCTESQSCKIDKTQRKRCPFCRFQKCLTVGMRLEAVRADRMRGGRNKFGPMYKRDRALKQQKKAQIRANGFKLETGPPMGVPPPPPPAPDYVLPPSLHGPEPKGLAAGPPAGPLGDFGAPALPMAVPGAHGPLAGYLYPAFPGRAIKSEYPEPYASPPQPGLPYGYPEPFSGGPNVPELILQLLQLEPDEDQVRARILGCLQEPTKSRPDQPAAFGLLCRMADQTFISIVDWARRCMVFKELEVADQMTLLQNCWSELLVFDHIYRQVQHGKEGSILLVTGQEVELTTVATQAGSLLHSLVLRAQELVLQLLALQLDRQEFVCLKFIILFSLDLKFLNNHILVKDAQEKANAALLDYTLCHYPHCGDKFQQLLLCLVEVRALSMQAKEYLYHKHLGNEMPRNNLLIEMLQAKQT
# [4] = target: Glutathione S-transferase omega-1 (Homo sapiens) (UniProt P78417); test: GSTO1 inhibitor hit confirmation, counter-screen for RBBP9 inhibitor project, biochemical, fluorescence polarization, triplicate (AID 2176); conditions: recombinant GSTO1, probe fluorescence polarization; at 5.96 µM; hits give high values;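 further: loss of polarization as inhibitors block binding of rhodamine sulfonate ester activity probe; 0% = GSTO1 with DMSO and 100% = wells lacking GSTO1 enzyme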
# Chain of Glutathione S-transferase omega-1 (Homo sapiens) (P78417 whole entry, looked up, the tested form may be a part): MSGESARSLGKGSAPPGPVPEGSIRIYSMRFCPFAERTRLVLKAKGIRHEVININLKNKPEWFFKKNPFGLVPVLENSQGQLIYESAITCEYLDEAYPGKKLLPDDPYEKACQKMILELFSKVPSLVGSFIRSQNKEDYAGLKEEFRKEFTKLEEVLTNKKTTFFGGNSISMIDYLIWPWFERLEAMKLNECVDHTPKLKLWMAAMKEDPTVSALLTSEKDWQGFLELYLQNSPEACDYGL
# [5] = target: Nuclear receptor coactivator 1 (Homo sapiens) (UniProt Q15788); test: SRC1 coactivator transcriptional activity inhibitors, confirmation, cell-based, luminescence, quadruplicate (AID 588820;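 active means mean inhibition above 46.68%, the untreated control wells mean plus 3 SD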;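 further: 0% = DMSO wells and 100% = gossypol 36 µM treated wells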); conditions: HEK293 GAL4-SRC1 luciferase reporter, at 3.6 µM, hits give high values
# [6] = VP16 transactivation inhibitors, counter-screen for SRC1 inhibitor project, cell-based, luminescence, high throughput (AID 588824; in the data active means inhibition above about 25%); conditions: cell-based VP16 transactivation luciferase luminescence; at 3.6 µM; hits give high values
# [7] = StAR promoter reporter inhibitors, counter-screen for LRH-1 inverse agonist project, cell-based, luminescence, high throughput (AID 651611; in the data active means inhibition above about 28%); conditions: StAR promoter luciferase reporter counterscreen, at 3.6 µM, hits give high values
# [8] = VP16 transactivation reporter inhibitors, counter-screen for LRH-1 inverse agonist project, cell-based, luminescence, high throughput (AID 651615; in the data active means inhibition above about 33%); conditions: Gal4-VP16 luciferase reporter cells, at 3.6 µM, hits give high values
# [9] = target: Serine protease HTRA1 (Homo sapiens) (UniProt Q92743); test: HTRA1 protease inhibitors, retest, confirmation, biochemical, fluorescence polarization (AID 540248;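 active means mean inhibition over three repeats above a set limit taken from the earlier primary screen, cut at about 37% in these data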;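 further: 0% = HTRA1 with DMSO and 100% = wells lacking HTRA1; inhibitors block probe binding so polarization drops and inhibition rises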); conditions: recombinant HTRA1, FP-rhodamine activity-based probe, at 5.96 µM, hits give high values
# [10] = target: (Lyso)-N-acylphosphatidylethanolamine lipase (Mus musculus) (UniProt Q8VD66); test: ABHD4 inhibitors, retest, confirmation, biochemical, fluorescence polarization, mouse (AID 720658;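 active means mean inhibition across replicates above the hit cutoff set in the primary screen, cut at about 30% in these data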;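 further: 0% = wild-type ABHD4 with DMSO and 100% = catalytically dead S159A mutant with DMSO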); conditions: purified mABHD4, FP-Rh probe fluorescence polarization; at 8.92 µM; hits give high values
# Chain of (Lyso)-N-acylphosphatidylethanolamine lipase (Mus musculus) (Q8VD66 whole entry, looked up): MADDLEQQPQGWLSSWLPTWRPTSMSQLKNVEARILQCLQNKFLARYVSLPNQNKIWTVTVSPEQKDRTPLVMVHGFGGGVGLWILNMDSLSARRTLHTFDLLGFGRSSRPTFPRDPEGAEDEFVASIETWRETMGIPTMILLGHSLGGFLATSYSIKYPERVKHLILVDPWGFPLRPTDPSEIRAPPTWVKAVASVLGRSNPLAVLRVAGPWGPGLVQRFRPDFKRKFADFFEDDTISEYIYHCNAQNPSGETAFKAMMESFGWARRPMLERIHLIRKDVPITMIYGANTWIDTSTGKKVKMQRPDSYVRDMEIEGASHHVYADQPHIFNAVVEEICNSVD
# [11] = target: Protein-arginine deiminase type-4 (Homo sapiens) (UniProt Q9UM07); test: human PAD4 inhibitors, confirmation, biochemical, fluorescence polarization (AID 488796;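 active means mean inhibition across replicates above the hit cutoff set by the earlier primary screen, cut at about 15% in these data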;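 further: inhibitors block active-site labeling by the probe so polarization falls; 0% = PAD4 with probe and DMSO and 100% = probe without PAD4 enzyme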); conditions: recombinant PAD4, RCA probe fluorescence polarization; at 6.36 µM; hits give high values
# Chain of Protein-arginine deiminase type-4 (Homo sapiens) (Q9UM07 whole entry, looked up): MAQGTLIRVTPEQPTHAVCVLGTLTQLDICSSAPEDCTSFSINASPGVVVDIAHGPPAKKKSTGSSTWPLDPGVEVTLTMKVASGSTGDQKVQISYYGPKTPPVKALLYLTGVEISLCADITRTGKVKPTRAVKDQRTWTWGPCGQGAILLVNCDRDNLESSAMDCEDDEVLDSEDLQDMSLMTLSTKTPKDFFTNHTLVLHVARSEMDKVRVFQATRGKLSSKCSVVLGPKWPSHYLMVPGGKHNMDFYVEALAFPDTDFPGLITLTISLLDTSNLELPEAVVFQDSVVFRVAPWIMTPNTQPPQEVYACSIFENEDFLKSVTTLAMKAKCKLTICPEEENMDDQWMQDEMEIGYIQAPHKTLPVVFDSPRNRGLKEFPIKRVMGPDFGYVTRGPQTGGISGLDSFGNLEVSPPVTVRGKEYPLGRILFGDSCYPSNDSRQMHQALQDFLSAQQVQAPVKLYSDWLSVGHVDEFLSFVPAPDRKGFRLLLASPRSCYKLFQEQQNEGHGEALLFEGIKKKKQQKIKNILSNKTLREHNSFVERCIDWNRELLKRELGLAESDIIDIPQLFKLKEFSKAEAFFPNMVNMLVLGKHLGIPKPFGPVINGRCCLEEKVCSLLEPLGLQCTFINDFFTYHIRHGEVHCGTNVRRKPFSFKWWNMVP
# [12] = target: Platelet-activating factor acetylhydrolase IB subunit alpha1 (Homo sapiens) (UniProt Q15102); test: PAFAH1B3 enzyme inhibitors, confirmation, biochemical, fluorescence polarization, human (AID 493032;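 active means average inhibition over triplicate runs above the hit cutoff set in the earlier primary screen, cut at about 25% in these data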;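 further: 0% = enzyme with DMSO and 100% = wells lacking PAFAH1B3 protein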); conditions: recombinant PAFAH1B3, FP-Rh activity-based probe, at 3.39 µM, hits give high values
# Chain of Platelet-activating factor acetylhydrolase IB subunit alpha1 (Homo sapiens) (Q15102 whole entry, looked up): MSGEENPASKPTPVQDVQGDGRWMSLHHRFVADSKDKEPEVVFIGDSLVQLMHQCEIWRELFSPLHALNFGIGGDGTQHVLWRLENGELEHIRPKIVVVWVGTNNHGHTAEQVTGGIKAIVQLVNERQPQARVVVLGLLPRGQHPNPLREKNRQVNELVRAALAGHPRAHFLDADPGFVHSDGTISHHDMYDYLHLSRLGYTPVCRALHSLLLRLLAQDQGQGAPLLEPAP
# [13] = target: Insulin-degrading enzyme (Homo sapiens) (UniProt P14735); test: human IDE inhibitors in live cells, confirmation, fluorescence polarization, HEK cells, FAbetaB substrate (AID 435028;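 active means mean inhibition across triplicate wells above the cutoff set by the earlier primary insulin-degrading enzyme screen, cut at about 16% in these data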;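 further: 0% = DMSO wells and 100% = 60 µM reference IDE inhibitor Ii1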); conditions: FAbetaB cleavage, at 5.59 µM, hits give high values
# Chain of Insulin-degrading enzyme (Homo sapiens) (P14735 whole entry, looked up): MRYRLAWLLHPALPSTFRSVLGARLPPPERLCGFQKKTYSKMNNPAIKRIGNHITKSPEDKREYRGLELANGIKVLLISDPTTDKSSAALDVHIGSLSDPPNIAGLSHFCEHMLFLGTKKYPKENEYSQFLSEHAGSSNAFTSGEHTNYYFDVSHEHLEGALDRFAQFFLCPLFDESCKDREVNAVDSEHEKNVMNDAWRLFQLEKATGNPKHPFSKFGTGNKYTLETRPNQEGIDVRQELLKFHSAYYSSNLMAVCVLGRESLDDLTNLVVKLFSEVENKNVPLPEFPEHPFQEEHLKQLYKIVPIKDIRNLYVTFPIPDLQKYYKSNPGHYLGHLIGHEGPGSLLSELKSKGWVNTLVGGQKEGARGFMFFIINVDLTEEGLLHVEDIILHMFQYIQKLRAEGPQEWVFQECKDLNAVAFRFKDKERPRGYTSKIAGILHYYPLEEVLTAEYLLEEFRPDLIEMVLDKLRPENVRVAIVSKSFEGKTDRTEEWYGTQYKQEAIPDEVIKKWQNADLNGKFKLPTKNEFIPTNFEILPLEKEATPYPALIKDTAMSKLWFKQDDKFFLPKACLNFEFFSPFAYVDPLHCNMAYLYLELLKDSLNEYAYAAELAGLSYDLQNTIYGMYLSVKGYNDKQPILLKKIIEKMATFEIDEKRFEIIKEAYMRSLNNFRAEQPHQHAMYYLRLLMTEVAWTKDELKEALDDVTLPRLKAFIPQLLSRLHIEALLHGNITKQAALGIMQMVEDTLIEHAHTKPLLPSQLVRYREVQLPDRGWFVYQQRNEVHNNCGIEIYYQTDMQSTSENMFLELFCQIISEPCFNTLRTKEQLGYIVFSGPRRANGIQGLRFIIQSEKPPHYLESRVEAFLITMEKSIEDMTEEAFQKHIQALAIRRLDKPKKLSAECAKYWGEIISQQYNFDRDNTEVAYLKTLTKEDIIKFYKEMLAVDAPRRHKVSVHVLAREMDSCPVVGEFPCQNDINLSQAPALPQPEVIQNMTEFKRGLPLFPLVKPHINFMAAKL
# [14] = cytotoxicity in HEK cells, cytotoxicity control for IDE inhibitor project, cell-based, luminescence (AID 449730; in the data active means inhibition above about 22%;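 further: 0% = vehicle wells and 100% = reference cytotoxic drug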); conditions: HEK293 cytotoxicity, ATP luminescence; at 5.59 µM; hits give high values
# [15] = growth loss of phage-infected E. coli expressing H. pylori AddAB, confirmation, AddAB inhibitor project, absorbance, E. coli V3065, T4 phage, triplicate (AID 488942;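 active means mean inhibition above a set limit taken from the earlier primary screen, cut at about 13% in these data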;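 further: higher means less bacterial growth since AddAB block lets phage replicate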); conditions: OD, at 11.9 µM, hits give high values, T4 phage with gene 2 nonsense mutations
# [16] = growth loss of RecBCD+ E. coli with mutant T4 phage, counter-screen for AddAB inhibitor project, absorbance, V66 E. coli (AID 488955;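 active means mean inhibition above the mean of solvent-only control wells plus 3 SD, cut at about 4% in these data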;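 further: optical density read after an 18 h incubation at 37 °C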); conditions: OD growth, at 11.9 µM, hits give high values
# [17] = bacterial viability inhibition counter-screen, confirmation, counter-screen for AddAB inhibitor project, absorbance (AID 488956; in the data active means inhibition above about 25%); conditions: absorbance (AddAB counterscreen), at 11.9 µM, hits give high values
# [18] = tested on: transactivating tegument protein VP16 (Human herpesvirus 1); test: VP16 transactivation reporter inhibitors, counter-screen for SRC2 inhibitor project, cell-based, luminescence, single concentration (AID 652007; in the data active means inhibition above about 36%); conditions: cell-based VP16 transactivation luciferase reporter, at 8.9 µM, hits give high values
# [19] = target: Nuclear receptor coactivator 2 (Homo sapiens) (UniProt Q15596); test: SRC2 coactivator transcriptional activity inhibitors, confirmation, cell-based, luminescence, HEK293, triplicate (AID 652008;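 active means mean inhibition above 46.5%, the solvent-only control mean plus 3 SD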;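 further: 0% = DMSO-treated cells and 100% = Gossypol at 36 µM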); conditions: HEK293 GAL4-SRC2 luciferase reporter, at 8.9 µM, hits give high values
# [20] = target: Platelet-activating factor acetylhydrolase (Homo sapiens) (UniProt Q13093); test: pPAFAH (PLA2G7) enzyme inhibitors, confirmation, biochemical, fluorescence polarization, human (AID 463230;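 active means mean inhibition of the triplicate above the hit cutoff set for the earlier primary screen, cut at about 25% in these data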;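 further: 0% = enzyme with DMSO and 100% = wells lacking pPAFAH enzyme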); conditions: recombinant pPAFAH, FP-Rh probe fluorescence polarization; at 3.39 µM; hits give high values
# Chain of Platelet-activating factor acetylhydrolase (Homo sapiens) (Q13093 whole entry, looked up): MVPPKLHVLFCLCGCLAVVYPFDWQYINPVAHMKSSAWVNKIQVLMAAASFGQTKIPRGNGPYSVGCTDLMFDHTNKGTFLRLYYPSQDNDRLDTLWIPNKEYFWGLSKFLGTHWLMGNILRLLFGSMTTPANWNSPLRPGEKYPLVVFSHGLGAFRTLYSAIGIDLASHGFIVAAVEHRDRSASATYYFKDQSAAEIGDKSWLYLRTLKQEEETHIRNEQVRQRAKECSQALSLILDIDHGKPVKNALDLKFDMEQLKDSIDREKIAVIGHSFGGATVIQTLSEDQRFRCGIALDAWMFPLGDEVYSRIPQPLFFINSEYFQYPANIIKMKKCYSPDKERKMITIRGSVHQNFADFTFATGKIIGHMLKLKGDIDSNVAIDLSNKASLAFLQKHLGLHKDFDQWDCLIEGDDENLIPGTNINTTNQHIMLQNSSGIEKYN
smiles,measurement,setting,value
COc1ccc2c(c1)[nH]c1c(N3CCN(Cc4ccc5c(c4)OCO5)CC3)ncnc12,inhibition,[1],14.8%
same,inhibition,[2],50.2% (active)
same,inhibition,[3],53.7% (active)
COC(=O)c1ccc(CSc2nncn2N)cc1,inhibition,[4],1.78%
COc1cc(OC)c2cc(C(=O)N/N=C/c3cccc(OC)c3O)[nH]c2c1,inhibition,[1],39.4% (active)
same,inhibition,[5],17.7%
same,inhibition,[6],6.13%
Cc1cc(C)c(S(=O)(=O)/N=C2/C=C(Sc3ncn[nH]3)C(=O)c3ccccc32)cc1C,inhibition,[1],17.7%
same,inhibition,[7],27.3%
same,inhibition,[2],77.8% (active)
same,inhibition,[3],72.5% (active)
same,inhibition,[8],39.7% (active)
O=C(CCl)Nc1cccc(CP(=O)(c2ccccc2)c2ccccc2)c1,inhibition,[4],90.4% (active)
COCCn1c(N)c(C(=O)NCC2CCCO2)c2nc3ccccc3nc21 (stereo not drawn),inhibition,[1],15.1%
same,inhibition,[7],26.9%
same,inhibition,[2],47.2% (active)
same,inhibition,[3],50.4% (active)
same,inhibition,[8],-14.9%
COc1ccc(N2CCN(c3ncnc4c3[nH]c3ccccc34)CC2)cc1,inhibition,[1],28% (active)
same,inhibition,[5],3.21%
same,inhibition,[6],24.6%
CCCc1nc2ccccc2c(=O)n1/N=C/c1ccc(O)c(O)c1,inhibition,[4],3.52%
CCN(C(=O)COC(=O)c1cc(NS(=O)(=O)c2ccc(Cl)c([N+](=O)[O-])c2)ccc1O)C1CCCCC1,inhibition,[4],32.6%
CC1C(=O)Nc2ccccc2N1C(=O)c1ccc(F)cc1F (stereo not drawn),inhibition,[4],5.92%
O=c1cc(CCl)nc2scc(-c3ccccc3)n12,inhibition,[4],96.3% (active)
Cn1c(SCC(=O)N/N=C/c2ccc(O)c(O)c2)nc2ccccc21,inhibition,[4],3.76%
same,inhibition,[9],72.4% (active)
same,inhibition,[10],14.6%
Cc1[nH][nH]c(=O)c1C(c1ccc(-c2ccc(Cl)cc2)o1)c1c(C)[nH][nH]c1=O,inhibition,[4],22.6%
same,inhibition,[11],2.58%
COCCN1C=C2C(=O)C(C)(OC(=O)C3CCCC3)C(=O)C=C2C=C1c1ccsc1 (stereo not drawn),inhibition,[4],7.54%
same,inhibition,[11],-1.24%
COC(=O)CCCC1=CC2=C(c3ccccc3)C(=O)C(C)(OC(=O)C3CCCC3)C(=O)C2=CN1c1ccc(OC)cc1 (stereo not drawn),inhibition,[4],16.9%
O=C(CCl)NNc1cccc(Cl)n1,inhibition,[4],50% (active)
O=C1Nc2c(Br)cc(Br)cc2C1(O)N1CCOCC1 (stereo not drawn),inhibition,[4],25.2%
same,inhibition,[12],8.59%
O=S(=O)(O)Oc1c[nH]c2ccccc12,inhibition,[4],51.2% (active)
COc1ccc2c(c1)OC(O)(C(F)(F)C(F)F)CC2=O (stereo not drawn),inhibition,[4],5.88%
O=C(c1cccnc1)N(c1cc2sc(=O)oc2c2ccccc12)S(=O)(=O)c1ccccc1,inhibition,[4],6.84%
same,inhibition,[13],3.36%
same,inhibition,[14],10.9%
same,inhibition,[10],17.6%
O=[N+]([O-])c1ccc(C=Nc2ccc(Cl)cc2Cl)s1,inhibition,[4],11.6%
c1coc(-c2nc3nc4ccccc4n3nc2-c2ccco2)c1,inhibition,[4],16.5%
O=C(c1[nH]ncc1-c1ccc(Cl)cc1)C1CO1 (stereo not drawn),inhibition,[4],79.6% (active)
same,inhibition,[15],57.3% (active)
same,inhibition,[16],7.58% (active)
same,inhibition,[17],34.3% (active)
CCC1(CC)Cc2ccccc2-c2nc(CCl)[nH]c(=O)c21,inhibition,[4],94% (active)
CC(=O)N(C1=C(Cl)C(=O)c2ccccc2C1=O)c1ccc(C(=O)O)cc1,inhibition,[4],77.8% (active)
same,inhibition,[13],164% (active)
same,inhibition,[14],14.1%
same,inhibition,[12],25.6% (active)
O=C(O)c1cccc(NC(=S)N/N=C/c2c[nH]c3ccccc23)c1,inhibition,[4],54.5% (active)
CC1=CC(C)(C)Nc2ccc(OC(=O)CN3C(=O)C4CCCCC4C3=O)cc21 (stereo not drawn),inhibition,[4],1.06%
same,inhibition,[13],29.8% (active)
same,inhibition,[14],75% (active)
same,inhibition,[18],-22.9%
same,inhibition,[19],27.4%
O=C(OCC(=O)N1CCCC1=O)c1cc(S(=O)(=O)N2CCOCC2)ccc1Cl,inhibition,[4],1.2%
NNC(=O)c1oc2nc(-c3ccccc3)cc(-c3ccco3)c2c1N,inhibition,[4],3.35%
same,inhibition,[20],18.2%
O=C(Cn1c(-c2ccccn2)nc2ccccc21)NCCN1CCOCC1,inhibition,[4],6.3%
COC1=C(N2CCOCC2)C(=O)c2ccccc2C1=O,inhibition,[4],28.9%
Cc1ccc(C(=O)N/N=C/c2sc(=O)n(Cc3cccc(C(=O)O)c3)c2Cl)cc1,inhibition,[4],48.3% (active)
COC(=O)CCCC1=CC2=CC(=O)C(C)(OC(=O)c3cccs3)C(=O)C2=CN1CC1CC1 (stereo not drawn),inhibition,[4],30.3%
same,inhibition,[11],1.6%
Cc1ccc(SCC2=NNC(=O)C2)cc1,inhibition,[4],11.5%
CC/C(=N/Nc1ccccc1)c1cnnc(SC)n1,inhibition,[4],9.56%
COc1ccc(C(C(=O)NC2CCCCC2)N(C(=O)CCl)c2ccccc2Cl)cc1 (stereo not drawn),inhibition,[4],45% (active)
Oc1ccc(CNc2ccccc2O)cc1,inhibition,[4],21.7%
same,inhibition,[9],29%
same,inhibition,[10],37.2% (active)
CCOc1c(Br)cc(/C=C2\C(=O)N(CCC#N)N=C2C)cc1OC,inhibition,[4],3.85%
same,inhibition,[11],-1.18%
C[n+]1ccccc1C1CCCC/C1=N\Nc1ccc([N+](=O)[O-])cc1[N+](=O)[O-] (stereo not drawn),inhibition,[4],6.21%
COc1ccc(S(=O)(=O)N2CCOCC2)cc1NC(=O)CSc1ncnc2ccccc12,inhibition,[4],15.2%
same,inhibition,[11],0.87%
